Assay [1] in a line: ATG_GLI_CIS: Attagene CIS-FACTORIAL HepG2 Assay for human Zinc Finger Protein GLI1 (AID 2282945; active means hit-call score of the fitted dose curve at least 0.9, where 1 is the maximum; inactive means score below 0.9). The following applies: HepG2, Attagene cis-factorial reporter mRNA, GLI element; actives raise or lower the signal. In a few lines: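 Transiently transfected HepG2 cells report endogenous transcription factor activity via cis-element-driven reporter units. After 24 h compound exposure, reporter mRNA was measured by RT-PCR with capillary electrophoresis; bidirectional fitting against DMSO baseline.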

A short description of assay [2]: ATG_GRE_CIS: Attagene CIS-FACTORIAL HepG2 Assay for human Glucocorticoid Response Elements (GRE) (AID 2282947; active means hit-call score of the fitted dose curve at least 0.9, where 1 is the maximum; inactive means score below 0.9). The following applies: HepG2 GRE cis-reporter, Attagene multiplex mRNA; actives raise or lower the signal. In a few lines:
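Read-out: fluorescent reporter-transcript fragments separated by capillary electrophoresis after RT-PCR. Transiently transfected HepG2 cells carrying cis-element-driven reporter units were dosed for 24 h; gain or loss of signal fitted against DMSO control.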

Assay [3] has as its target Hepatocyte nuclear factor 6 (Homo sapiens) (UniProt Q9UBC0). The experiment in a line: ATG_HNF6_CIS: Attagene CIS-FACTORIAL HepG2 Assay for human Hepatocyte Nuclear Factor 6 (HNF6) (AID 2282952; active means hit-call score of the fitted dose curve at least 0.9, where 1 is the maximum; inactive means score below 0.9). The following applies: HepG2 Attagene cis-factorial HNF6 reporter transcription; actives raise or lower the signal. In a few lines:
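Endogenous transcription factor activity in human HepG2 liver cells was captured through cis-regulated reporter constructs. After 24 h treatment, reporter mRNA was measured by RT-PCR with capillary electrophoresis, and activity was fitted in both directions relative to DMSO.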

Assay [4] is described as follows: ATG_PBREM_CIS: Attagene CIS-FACTORIAL HepG2 Assay for human Phenobarbital-responsive Enhancer Module (PBREM) (AID 2282955; active means hit-call score of the fitted dose curve at least 0.9, where 1 is the maximum; inactive means score below 0.9). The following applies: HepG2 PBREM cis-reporter, Attagene multiplexed transcription; actives raise or lower the signal. An outline of the steps:
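Endogenous transcription factors in human liver HepG2 cells drive a PBREM cis-element reporter, whose transcript level after 24 h treatment is quantified by RT-PCR with capillary electrophoresis; activity fitted in both directions against DMSO.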

The nature of assay [5]: ATG_SREBP_CIS: Attagene CIS-FACTORIAL HepG2 Assay for human Sterol Regulatory Element Binding (SREBP) (AID 2282962; active means hit-call score of the fitted dose curve at least 0.9, where 1 is the maximum; inactive means score below 0.9). The following applies: HepG2 Attagene cis-factorial SREBP reporter, mRNA; actives raise or lower the signal. An outline of the steps: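 Endogenous factor activity is measured in HepG2 through multiplexed reporter units under cis-element control. Following a 24 h incubation, reporter transcripts are reverse-transcribed, PCR-amplified and sized by capillary electrophoresis; activity is fitted in both directions relative to DMSO.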

Assay [6] deals with Hepatocyte nuclear factor 4-alpha (Homo sapiens) (UniProt P41235). The experiment in a line: ATG_HNF4a_TRANS: Attagene TRANS-FACTORIAL HepG2 Assay for human Hepatocyte Nuclear Factor 4 alpha (HNF4a) (AID 2282982). The following applies: HepG2 HNF4a transactivation reporter, mRNA readout. An outline of the steps: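 Transient MRTU transfection of HepG2, 24 h dosing. Readout: reporter mRNA via RT-PCR + capillary electrophoresis, fluorescence; activity fit upward relative to DMSO control.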

Assay [7] in a line: ATG_M_06_TRANS: Attagene TRANS-FACTORIAL HepG2 Assay for M06 Transcription Factor (Internal Marker) (AID 2282983). The settings on record: HepG2 Attagene TRANS M06 internal marker reporter. In a few lines:
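Human liver HepG2 cells bearing transiently transfected chimeric NR-GAL4 reporter units were treated with chemicals for 24 h. Total RNA was reverse-transcribed, reporter sequences amplified and labelled, then quantified by capillary electrophoresis. Activity was fitted upward relative to DMSO.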

A short description of assay [8]: ATG_NF_kB_CIS: Attagene CIS-FACTORIAL HepG2 Assay for human Nuclear Factor Kappa B (NF-kB) (AID 2282991; active means hit-call score of the fitted dose curve at least 0.9, where 1 is the maximum; inactive means score below 0.9). The settings on record: HepG2 Attagene cis-factorial NF-kB reporter mRNA; actives raise or lower the signal. An outline of the steps:
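Transient MRTU transfection of human HepG2 liver cells → 24 h chemical exposure → total RNA, oligo(dT) RT → PCR, 6-FAM primer extension, HpaI digest 2 h 37 C → CE fragment analysis. Bidirectional fitting, DMSO negative control.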

Assay [9] can be described thus: ATG_NRF2_ARE_CIS: Attagene CIS-FACTORIAL HepG2 Assay for human Nuclear Factor Erythroid 2 Related Factor 2 (NFR2) response to Antioxidant Response Elements (ARE) (AID 2282992; active means hit-call score of the fitted dose curve at least 0.9, where 1 is the maximum; inactive means score below 0.9;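 on AC50: reporter mRNA level measured by RT-PCR and capillary electrophoresis fluorescence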). The following applies: HepG2 Attagene ARE/NRF2 reporter, transcription factor activity; actives raise or lower the signal. An outline of the steps: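 Endogenous transcription factor activity in human liver HepG2 cells is tracked via a cis-element-driven reporter within a multiplexed set. mRNA induction is read by RT-PCR and capillary electrophoresis after 24 h, with DMSO as baseline.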

Assay [10] can be described thus: ATG_Oct_MLP_CIS: Attagene CIS-FACTORIAL HepG2 Assay for human Octamer-Binding Transcription Factor (Oct) (AID 2282993; active means hit-call score of the fitted dose curve at least 0.9, where 1 is the maximum; inactive means score below 0.9). The settings on record: HepG2 Attagene cis-factorial Oct reporter, mRNA; actives raise or lower the signal. In a few lines:
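Read-out: reporter mRNA via RT-PCR plus capillary electrophoresis of 6-FAM-labelled fragments. Transiently transfected HepG2, 24 h exposure, endogenous TF activity on cis elements. Gain or loss of signal fitted relative to DMSO.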

The target of assay [11] is human Peroxisome Proliferator-activated Receptor alpha (PPARa), PPARA (gene 5465) (UniProt Q07869). The experiment in a line: ATG_PPARa_TRANS: Attagene TRANS-FACTORIAL HepG2 Assay for human Peroxisome Proliferator-activated Receptor alpha (PPARa) (AID 2283001).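 On AC50: potency for gain of reporter signal over DMSO so agonist or activator.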 In a few lines:
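Transient HepG2 transfection, GAL4-UAS reporters, NR-Gal4 chimeras; 24 h compound exposure. Readout: reporter transcripts by RT-PCR, 6-FAM primer extension, HpaI digest, capillary electrophoresis. Positive direction vs DMSO baseline.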

In assay [12] the target is human Retinoid X Receptor beta (RXRb), RXRB (gene 6257) (UniProt P28702). The assay can be described thus: ATG_RXRb_TRANS: Attagene TRANS-FACTORIAL HepG2 Assay for human Retinoid X Receptor beta (RXRb) (AID 2283013). An outline of the steps: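 After a 24 h incubation with test chemical, transfected HepG2 cells carrying NR-Gal4 fusions and GAL4-UAS reporter transcription units yield RNA whose reporter cDNA is FAM-labelled, HpaI-cut and sized by capillary electrophoresis; increases over DMSO are scored.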

A short description of assay [13]: TOX21_p53_BLA_p2_viability: Viability Assessment in the Tox21 HCT-116 p53 Agonism Beta-lactamase Assay, Phase 2 (AID 2283591).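 Further: compound exposure lasted 16 h at 37 °C; actives lower the ATP signal meaning cytotoxicity.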 In a few lines: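 HCT116 p53-bla cells, 4000/well, dosed after 5 h plating (217-fold dilution of DMSO stocks) and incubated 16 h at 37C. Viability taken as cellular ATP by CellTiter-Glo luminescence after 30 min RT; signal loss marks cytotoxicity.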

The nature of assay [14]: TOX21_p53_BLA_p3_viability: Viability Assessment in the Tox21 HCT-116 p53 Agonism Beta-lactamase Assay, Phase 3 (AID 2283593).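 Further: cells exposed to compound for 16 h before reading.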 In a few lines: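 HCT116 cells, 4000/well, dosed 5 h after plating by pin transfer (217-fold dilution from DMSO stock) and incubated 16 h at 37C, 5% CO2. Viability read as ATP luminescence with CellTiter-Glo after 30 min at room temperature.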
For assay [15], the target named is Cellular tumor antigen p53 (Homo sapiens) (UniProt P04637). The experiment in a line: TOX21_p53_BLA_p5_ratio: Tox21 HCT-116 p53 Agonism Beta-lactamase Assay, Ratio, Phase 5 (AID 2283599). In a few lines: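 HCT-116 p53-bla cells (4000/well) plated 5 h, dosed with compound (217-fold DMSO dilution) for 16 h at 37 C; CCF4-AM substrate 2 h at room temperature. Activity is the 460/530 nm emission ratio (405 nm excitation), fitted in gain-of-signal direction versus DMSO.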

A short description of assay [16]: TOX21_p53_BLA_p5_viability: Viability Assessment in the Tox21 HCT-116 p53 Agonism Beta-lactamase Assay, Phase 5 (AID 2283600). An outline of the steps:
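Viability is taken from cellular ATP content, measured by luciferase luminescence in the same wells after the beta-lactamase ratio read. Cells are seeded at 4000 per well and exposed to DMSO-dissolved compounds, diluted 217-fold, for 16 h.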

For assay [17], the target named is Cellular tumor antigen p53 (Homo sapiens) (UniProt P04637). The experiment in a line: TOX21_p53_BLA_p4_ratio: Tox21 HCT-116 p53 Agonism Beta-lactamase Assay, Ratio, Phase 4 (AID 2283601). In a few lines:
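HCT-116 p53 beta-lactamase reporter cells (4000/well) preincubated 5 h, then compound (217-fold dilution of DMSO stock) for 16 h at 37C. CCF4-AM substrate added 2 h at room temperature; 460/530 nm emission ratio fitted upward versus DMSO.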

The target in assay [18] is Heat shock factor protein 1 (Homo sapiens) (UniProt Q00613). The assay can be described thus: ATG_HSE_CIS: Attagene CIS-FACTORIAL HepG2 Assay for human Heat Shock Transcription Factor 1 (HSE) (AID 2282953; active means hit-call score of the fitted dose curve at least 0.9, where 1 is the maximum; inactive means score below 0.9). The following applies: HepG2 HSE cis-reporter, Attagene RNA transcription; actives raise or lower the signal. An outline of the steps:
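Read-out: fluorescence of reporter-specific RT-PCR fragments separated by capillary electrophoresis. HepG2 carrying transfected cis-element reporter units; 24 h dosing; activity fitted in both directions relative to DMSO baseline.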

The target of assay [19] is Signal transducer and activator of transcription 3 (Homo sapiens) (UniProt P40763). The experiment in a line: ATG_STAT3_CIS: Attagene CIS-FACTORIAL HepG2 Assay for human Signal Transducer and Activator of Transcription 3 (STAT3) (AID 2282963; active means hit-call score of the fitted dose curve at least 0.9, where 1 is the maximum; inactive means score below 0.9). The settings on record: HepG2, Attagene cis-factorial STAT3 reporter transcription; actives raise or lower the signal. An outline of the steps:
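Readout: fluorescent reporter mRNA fragments resolved by capillary electrophoresis. Setup: HepG2 transfected with MRTUs reporting endogenous transcription-factor activity, dosed 24 h. Gain or loss of signal fitted bidirectionally against DMSO control.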

Assay [20] deals with Cellular tumor antigen p53 (Homo sapiens) (UniProt P04637). The assay can be described thus: TOX21_p53_BLA_p3_ratio: Tox21 HCT-116 p53 Agonism Beta-lactamase Assay, Ratio, Phase 3 (AID 2283596). In a few lines:
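Cells were seeded at 4000/well, rested 5 h at 37C, then dosed with DMSO compound solutions (217-fold dilution) for 16 h. CCF4-AM substrate was loaded for 2 h at room temperature, and the 460/530 nm emission ratio was fitted for gain of signal versus DMSO.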

Results filed as inconclusive are left out. Activity calls are given as the source filed them. How the source made its calls, unless noted: active means hit-call score of the fitted dose curve at least 0.9, where 1 is the maximum; inconclusive means response in the unintended direction; inactive means score below 0.9.

Chain of Heat shock factor protein 1 (Homo sapiens) (Q00613 whole entry, looked up, the tested form may be a part): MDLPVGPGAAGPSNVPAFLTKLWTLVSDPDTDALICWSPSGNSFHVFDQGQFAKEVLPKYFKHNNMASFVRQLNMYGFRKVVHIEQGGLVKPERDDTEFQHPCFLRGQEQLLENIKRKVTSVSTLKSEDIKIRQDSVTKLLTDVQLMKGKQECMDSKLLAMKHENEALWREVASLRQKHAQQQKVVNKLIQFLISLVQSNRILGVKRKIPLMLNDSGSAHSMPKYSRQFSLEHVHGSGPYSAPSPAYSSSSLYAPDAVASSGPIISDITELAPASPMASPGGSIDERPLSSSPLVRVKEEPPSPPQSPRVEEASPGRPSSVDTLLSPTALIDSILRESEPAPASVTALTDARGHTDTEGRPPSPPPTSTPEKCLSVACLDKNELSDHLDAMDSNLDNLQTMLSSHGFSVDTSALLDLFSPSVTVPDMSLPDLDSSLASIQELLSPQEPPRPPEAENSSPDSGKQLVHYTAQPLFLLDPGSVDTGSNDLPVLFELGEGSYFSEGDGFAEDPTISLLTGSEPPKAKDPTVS
Chain of Hepatocyte nuclear factor 4-alpha (Homo sapiens) (P41235 whole entry, looked up): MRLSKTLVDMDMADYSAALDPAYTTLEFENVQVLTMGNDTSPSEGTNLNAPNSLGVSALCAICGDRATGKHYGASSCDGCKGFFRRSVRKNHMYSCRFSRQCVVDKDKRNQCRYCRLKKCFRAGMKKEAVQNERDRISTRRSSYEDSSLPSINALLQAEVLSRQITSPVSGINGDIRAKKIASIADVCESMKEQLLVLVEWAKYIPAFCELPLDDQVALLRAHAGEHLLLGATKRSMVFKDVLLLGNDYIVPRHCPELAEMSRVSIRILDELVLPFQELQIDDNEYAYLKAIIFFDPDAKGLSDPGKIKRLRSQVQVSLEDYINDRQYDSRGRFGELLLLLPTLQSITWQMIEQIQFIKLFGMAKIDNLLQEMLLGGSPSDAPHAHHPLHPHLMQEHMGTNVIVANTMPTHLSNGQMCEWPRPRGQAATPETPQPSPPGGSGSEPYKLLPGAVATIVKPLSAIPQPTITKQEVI
Chain of Signal transducer and activator of transcription 3 (Homo sapiens) (P40763 whole entry, looked up, the tested form may be a part): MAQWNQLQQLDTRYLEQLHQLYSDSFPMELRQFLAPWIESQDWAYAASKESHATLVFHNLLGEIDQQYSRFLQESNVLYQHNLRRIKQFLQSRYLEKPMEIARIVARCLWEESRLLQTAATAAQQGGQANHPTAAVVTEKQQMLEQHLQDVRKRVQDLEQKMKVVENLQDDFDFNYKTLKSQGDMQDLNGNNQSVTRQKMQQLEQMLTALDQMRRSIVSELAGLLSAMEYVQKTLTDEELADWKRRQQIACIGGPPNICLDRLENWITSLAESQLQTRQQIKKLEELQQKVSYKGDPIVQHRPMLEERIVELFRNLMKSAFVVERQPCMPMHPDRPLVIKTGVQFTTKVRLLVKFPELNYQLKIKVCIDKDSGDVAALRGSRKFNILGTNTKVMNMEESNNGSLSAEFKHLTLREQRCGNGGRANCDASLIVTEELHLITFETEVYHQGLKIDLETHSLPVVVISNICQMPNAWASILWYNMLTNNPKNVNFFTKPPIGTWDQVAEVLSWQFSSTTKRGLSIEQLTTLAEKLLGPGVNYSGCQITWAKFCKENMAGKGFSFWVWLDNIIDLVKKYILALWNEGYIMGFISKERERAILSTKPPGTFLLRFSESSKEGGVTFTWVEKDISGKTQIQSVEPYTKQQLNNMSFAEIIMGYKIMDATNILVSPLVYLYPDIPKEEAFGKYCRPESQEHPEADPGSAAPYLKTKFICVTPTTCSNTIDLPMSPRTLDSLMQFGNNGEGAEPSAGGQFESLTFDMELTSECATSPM
Chain of human Retinoid X Receptor beta (RXRb), RXRB (gene 6257) (P28702 whole entry, looked up, the tested form may be a part): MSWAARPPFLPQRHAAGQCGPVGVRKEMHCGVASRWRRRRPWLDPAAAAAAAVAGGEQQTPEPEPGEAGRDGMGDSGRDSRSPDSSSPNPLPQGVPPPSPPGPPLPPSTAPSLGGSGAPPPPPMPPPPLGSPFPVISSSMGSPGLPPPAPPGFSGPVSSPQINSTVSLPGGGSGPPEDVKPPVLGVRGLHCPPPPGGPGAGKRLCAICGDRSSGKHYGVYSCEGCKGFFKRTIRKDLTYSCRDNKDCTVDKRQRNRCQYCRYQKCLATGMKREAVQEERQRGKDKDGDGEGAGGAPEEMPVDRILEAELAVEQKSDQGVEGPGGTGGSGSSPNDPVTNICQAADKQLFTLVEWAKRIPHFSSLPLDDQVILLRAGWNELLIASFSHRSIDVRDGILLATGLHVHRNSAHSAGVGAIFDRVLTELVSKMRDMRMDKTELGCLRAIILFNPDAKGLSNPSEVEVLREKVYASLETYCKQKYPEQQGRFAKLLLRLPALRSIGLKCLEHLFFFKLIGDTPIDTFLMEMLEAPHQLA
Chain of human Peroxisome Proliferator-activated Receptor alpha (PPARa), PPARA (gene 5465) (Q07869 whole entry, looked up, the tested form may be a part): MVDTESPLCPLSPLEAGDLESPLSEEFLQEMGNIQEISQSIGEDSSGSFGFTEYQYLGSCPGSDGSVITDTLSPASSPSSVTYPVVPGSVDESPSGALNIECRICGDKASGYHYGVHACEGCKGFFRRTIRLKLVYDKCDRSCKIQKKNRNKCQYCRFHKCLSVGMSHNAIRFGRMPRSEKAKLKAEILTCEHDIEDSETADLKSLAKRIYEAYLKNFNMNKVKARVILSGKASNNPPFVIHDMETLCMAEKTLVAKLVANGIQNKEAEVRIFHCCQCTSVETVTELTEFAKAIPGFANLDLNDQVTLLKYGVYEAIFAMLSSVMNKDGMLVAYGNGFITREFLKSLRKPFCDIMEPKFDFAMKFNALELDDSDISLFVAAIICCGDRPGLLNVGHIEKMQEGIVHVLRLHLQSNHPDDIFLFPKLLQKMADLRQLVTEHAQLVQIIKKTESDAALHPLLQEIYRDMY
Chain of Cellular tumor antigen p53 (Homo sapiens) (P04637 whole entry, looked up): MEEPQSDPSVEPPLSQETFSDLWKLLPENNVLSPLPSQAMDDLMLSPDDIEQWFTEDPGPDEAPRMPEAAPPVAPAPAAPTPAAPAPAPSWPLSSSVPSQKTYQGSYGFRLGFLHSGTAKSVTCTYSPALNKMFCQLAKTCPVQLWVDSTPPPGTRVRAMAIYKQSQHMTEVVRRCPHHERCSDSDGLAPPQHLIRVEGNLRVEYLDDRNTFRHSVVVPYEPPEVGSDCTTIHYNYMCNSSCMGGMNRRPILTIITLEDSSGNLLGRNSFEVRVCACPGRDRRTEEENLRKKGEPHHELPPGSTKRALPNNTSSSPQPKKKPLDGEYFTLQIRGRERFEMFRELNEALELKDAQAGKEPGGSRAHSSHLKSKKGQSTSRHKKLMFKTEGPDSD
Chain of Hepatocyte nuclear factor 6 (Homo sapiens) (Q9UBC0 whole entry, looked up): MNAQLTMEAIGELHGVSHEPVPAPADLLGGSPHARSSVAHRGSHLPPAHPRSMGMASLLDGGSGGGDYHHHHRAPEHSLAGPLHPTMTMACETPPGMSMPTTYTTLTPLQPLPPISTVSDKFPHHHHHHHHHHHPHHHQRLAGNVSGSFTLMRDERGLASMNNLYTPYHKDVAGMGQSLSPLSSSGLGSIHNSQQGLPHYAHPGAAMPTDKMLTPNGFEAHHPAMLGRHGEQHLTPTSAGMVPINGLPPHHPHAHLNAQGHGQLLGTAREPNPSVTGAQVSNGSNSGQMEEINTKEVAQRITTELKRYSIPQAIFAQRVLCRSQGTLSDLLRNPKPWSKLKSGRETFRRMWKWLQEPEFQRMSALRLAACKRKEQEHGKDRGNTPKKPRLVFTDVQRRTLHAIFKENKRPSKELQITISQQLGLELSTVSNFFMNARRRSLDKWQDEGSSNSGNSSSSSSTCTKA

As for `CCCCCCC(O)CCCCCCCCCCC(=O)OC` (centres undefined), the result in [1], in assay [2], in assay [3], in assay [4], in assay [5] and in assay [6] was inactive. For the same molecule, the call in [7], in assay [8], in [9], in [10], in [13] and in assay [14] was inactive. The outcome in assay [15], in assay [16] and in assay [17] was inactive. Also, the AC50 (usually the concentration at which the activity in the assay is half-maximal) is 7.36 µM (active) in [11] and 53.5 µM (active) in assay [12].
`C=CN1CCCCCC1=O`: the molecule was called inactive in assay [2], in assay [3], in assay [18], in assay [19], in assay [9] and in assay [10]. For the same molecule, the call in assay [11], in assay [12], in assay [13], in [14], in [20] and in assay [15] was inactive. Further, the result in assay [17] was inactive.
As to `CC(C)CC(=O)CC(C)C`, the call in assay [1], in assay [5], in assay [7], in [8], in [10] and in assay [13] was inactive. Moreover, the molecule was called inactive in assay [14], in assay [20], in [15], in assay [16] and in assay [17].
As for `COC(=O)[C@]1(C)CCC[C@@]2(C)[C@H]1CC=C1C=C(C(C)C)CC[C@@H]12`, the result in assay [1], in [2], in assay [3], in assay [4], in [19] and in assay [7] was inactive. Besides, the outcome in assay [8], in [12], in [13], in [14] and in assay [20] was inactive. Further, the AC50 in assay [18] is 26.4 µM (active); in assay [9], 32.2 µM (active).
Regarding `COCCCN`, the molecule was classed as inactive in [2], in assay [4], in [19], in [6], in [8] and in assay [9]. Moreover, the result in [10], in assay [11], in assay [12], in assay [13], in assay [14] and in [20] was inactive. For the same molecule, the outcome in assay [15] and in assay [16] was inactive.
As to `CN(C)N=Nc1ccccc1`, the molecule was called inactive in assay [1], in assay [18], in assay [19], in [6], in assay [8] and in assay [10]. The call in [11], in [12], in [20], in assay [16] and in [17] was inactive. Besides, the AC50 in assay [9] is 177 µM (active).
As for `CCC(C)=NO`, the molecule was called inactive in [1], in [2], in assay [3], in [18], in assay [4] and in assay [19]. Also, the molecule was called inactive in assay [6], in assay [7], in [9], in assay [10], in assay [11] and in [13]. The molecule was classed as inactive in assay [14], in assay [20], in assay [15] and in [17].
Take `O=C(c1ccccc1)c1ccccc1O`: the call in assay [1], in [2], in assay [4], in assay [5], in [7] and in assay [8] was inactive. Besides, the result in [9], in assay [10] and in assay [11] was inactive. In addition, the AC50 is 148 µM (active) in assay [3] and 75.9 µM (active) in assay [12].
Take `CN(C)Cc1cc(C(C)(C)C)c(O)c(C(C)(C)C)c1`: the result in assay [1], in assay [2], in assay [18], in assay [19], in assay [10] and in assay [13] was inactive. Besides, the call in [14], in [20] and in [16] was inactive. Besides, the AC50 in assay [5] was 43.1 µM (active); in [9] it was 37.8 µM (active); in assay [12], 1.67 µM (active).

These data come from PubChem BioAssay (EPA / NIEHS).
